PubChem BioAssay
Calls of active or inactive are those of the source. The rule behind the calls is not given here.

These compounds were tested against Pantothenate synthetase (Mycobacterium tuberculosis (strain ATCC 25618 / H37Rv)) (UniProt P9WIL5) (assay: Recombinant Mtb pantothenate synthetase (PanC) inhibitors, coupled enzyme, confirmatory (AID 375;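 note: 0% = full reaction with vehicle and 100% = no enzyme background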)). Conditions: coupled enzyme assay; at 10 µM, hits give high values.
Chain of Pantothenate synthetase (Mycobacterium tuberculosis (strain ATCC 25618 / H37Rv)) (P9WIL5 whole entry, looked up): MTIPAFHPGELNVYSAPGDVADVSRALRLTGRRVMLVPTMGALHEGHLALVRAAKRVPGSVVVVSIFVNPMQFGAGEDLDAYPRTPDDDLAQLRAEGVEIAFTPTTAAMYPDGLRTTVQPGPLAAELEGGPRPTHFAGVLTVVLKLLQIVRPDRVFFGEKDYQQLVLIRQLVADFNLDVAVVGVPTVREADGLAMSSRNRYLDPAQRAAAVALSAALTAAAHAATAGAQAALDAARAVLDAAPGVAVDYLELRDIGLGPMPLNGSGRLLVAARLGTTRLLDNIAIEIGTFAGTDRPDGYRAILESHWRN
`Cc1ccc(C)c(N2C(=O)CN=C2Nc2ccccc2Cl)c1` was tested, and the inhibition was 4% (inactive). For `Cc1ccc(SCC(=O)NCCN2C(=O)CSC2=O)c(C)c1`, the inhibition was 0% (inactive). In the case of `COc1ccccc1-n1cnc(N)c1C(C)=O`, the inhibition is reported as 0% (inactive). `O=C(O)CCCc1ccccc1` was tested, and the inhibition was 0% (inactive). For `CCN(CCCNC(=O)CC1Oc2ccc(C)cc2NC1=O)Cc1ccccc1` (stereo not given), the inhibition was 0% (inactive). `O=C(NCC1CCCO1)C1CCCN(S(=O)(=O)c2cccc3nsnc23)C1` (stereo not given) was tested, and the inhibition was 4% (inactive). For `CCc1nc2sc3ccccc3c(=O)c2c(=O)n1Cc1ccco1`, the inhibition was 0% (inactive). For `CCOc1ccc2nc(S(N)(=O)=O)sc2c1`, the inhibition was 3% (inactive). `Cc1ccccc1Cc1c(C)nc2c(C(=O)N3CCN(Cc4ccc5c(c4)OCO5)CC3)cnn2c1C` was tested, and the inhibition was 5% (inactive). With `Cc1cc(NCCN2CCCCC2)n2c(nc3ccccc32)c1C#N` the inhibition was 14% (inactive). `Clc1ccc(SCCCCn2ccnc2)cc1` was tested, and the inhibition was 8% (inactive). In the case of `COc1cc(CC(=O)Nc2ncc(C)s2)cc(OC)c1OC`, the inhibition is reported as 0% (inactive). In the case of `Cn1c(-n2c(-c3ccco3)nc3ccccc3c2=O)nc2ccccc21`, the inhibition is reported as 2% (inactive). `CSC1=NCCN1C(=O)c1ccc(S(=O)(=O)N2CCCC2)cc1` was tested, and the inhibition was 0% (inactive). `CCN(CC(=O)Nc1ccc2c(c1)OCCO2)Cc1cc(=O)oc2cc(C)c(C)cc12` was tested, and the inhibition was 0% (inactive). With `COc1cccc(C2CC(c3ccc(C)cc3)n3nc(N)nc3N2)c1` (stereo not given) the inhibition was 15% (inactive). With `COCCn1c(CN2CCN(c3ccccc3F)CC2)nc2c1c(=O)n(C)c(=O)n2C` the inhibition was 6% (inactive). For `CCC(C)(C(=O)NC1CCCCC1)N(Cc1ccco1)C(=O)c1cnccn1` (stereo not given), the inhibition was 3% (inactive). In the case of `Cc1ccc(-c2nnc3c4ccccc4c(C)nn23)cc1NC(=O)c1ccco1`, the inhibition is reported as 0% (inactive). For `CCOC(=O)C1CCN(Cc2ccc(OC)c(C)c2OC)CC1`, the inhibition was 0% (inactive). In the case of `Cc1cc2c(cc(C(=O)OCC(=O)NCc3cccs3)n2C(C)C)o1`, the inhibition is reported as 0% (inactive). With `CC(=O)Nc1nnc(S(N)(=O)=O)s1` the inhibition was 0% (inactive). With `C=CCn1cc(C(=O)NCCOC)c(=O)c2cc(S(=O)(=O)N(CC)CC)ccc21` the inhibition was 0% (inactive). With `Cc1ccc2[nH]c(=O)c(CN(CCc3ccccc3)Cc3nnnn3CC3CCCO3)cc2c1` (stereo not given) the inhibition was 2% (inactive). For `COc1ccc(CN2C(=O)[C@@H]3C(c4ccc(F)cc4)=NO[C@@H]3C2=O)cc1`, the inhibition was 2% (inactive). In the case of `CCCCn1c(CN2CCN(c3cccc(Cl)c3)CC2)nc2c1c(=O)n(C)c(=O)n2C`, the inhibition is reported as 6% (inactive). For `COc1ccc(OC)c(C2C(C#N)=C(N)Oc3cc(C)[nH]c(=O)c32)c1` (stereo not given), the inhibition was 0% (inactive). `Cc1cc2oc(=O)cc(CN3CCN(Cc4ccc5c(c4)OCO5)CC3)c2cc1C` was tested, and the inhibition was 0% (inactive). For `COc1ccc(N(CC(=O)N2c3ccccc3CC2C)S(=O)(=O)c2c(C)noc2C)cc1` (stereo not given), the inhibition was 7% (inactive). For `COc1ccc(-n2c(SCC(=O)N3CCCCC3C)nnc2-c2cccnc2)cc1` (stereo not given), the inhibition was 0% (inactive). `CCCCc1c(O)nc(SCC(=O)Nc2ccc3c(c2)CCC3)[nH]c1=O` was tested, and the inhibition was 2% (inactive). `CCC(=O)N(CCCN(C)C)c1nc(-c2cc(OC)ccc2OC)cs1` was tested, and the inhibition was 6% (inactive). `CC1CCCN(C(=O)CN2CCN(C(=O)c3ccco3)CC2)C1` (stereo not given) was tested, and the inhibition was 0% (inactive). For `C1=CC2CC1CC2CN1CCN(c2ccccc2)CC1` (stereo not given), the inhibition was 5% (inactive). With `CC(=O)NC1CC2CCCC(C1)N2CC(=O)Nc1ccccc1` (stereo not given) the inhibition was 3% (inactive). `Cc1nn(-c2ccccc2)c(Cl)c1C1C(C#N)=C(N)OC2=C1C(=O)CC(C)(C)C2` (stereo not given) was tested, and the inhibition was 0% (inactive). In the case of `O=C(c1ccc(NS(=O)(=O)c2cccs2)cc1)N1CCCCC1`, the inhibition is reported as 0% (inactive). With `COC(=O)CSc1nc2nc(C)cc(C)n2n1` the inhibition was 7% (inactive). In the case of `COc1cc2c(cc1OC)-c1nnc(C)n1C1(CCCC1)C2`, the inhibition is reported as 0% (inactive). For `CCCC1(C(=O)OCC)NC(c2ccc(N(C)C)cc2)C2C(=O)N(c3ccc(F)cc3)C(=O)C21` (stereo not given), the inhibition was 3% (inactive).
